Molecules are shown by their SMILES.

For assay [1], the target named is Ribosomal protein S6 kinase alpha-6 (Homo sapiens) (UniProt Q9UK32). The note with it: at 1 µM.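 Further: each value is a mean inhibition of RSK4 from a GSK PKIS panel screen.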
For assay [2], the target named is T1, Serine/threonine-protein kinase Sgk1 (Homo sapiens) (UniProt O00141).
T1 sequence (whole entry): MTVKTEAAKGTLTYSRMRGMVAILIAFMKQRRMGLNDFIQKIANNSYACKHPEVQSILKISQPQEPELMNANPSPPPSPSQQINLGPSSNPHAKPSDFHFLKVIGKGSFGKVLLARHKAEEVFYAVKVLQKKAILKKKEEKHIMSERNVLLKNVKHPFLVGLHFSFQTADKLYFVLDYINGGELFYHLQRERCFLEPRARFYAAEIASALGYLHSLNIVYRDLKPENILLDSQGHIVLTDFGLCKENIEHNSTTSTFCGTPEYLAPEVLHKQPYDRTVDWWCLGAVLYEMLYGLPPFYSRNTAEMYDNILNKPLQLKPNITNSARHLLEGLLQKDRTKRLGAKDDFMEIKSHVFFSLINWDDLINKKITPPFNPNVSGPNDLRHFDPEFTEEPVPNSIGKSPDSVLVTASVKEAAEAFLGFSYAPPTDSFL
The note with it: at 0.1 µM.

In assay [3] the target is T1, Serine/threonine-protein kinase Sgk1 (Homo sapiens). As to conditions: at 1 µM.
Assay [4] has as its target T2, Serine/threonine-protein kinase Sgk2 (Homo sapiens) (UniProt Q9HBY8).
T2 sequence (whole entry): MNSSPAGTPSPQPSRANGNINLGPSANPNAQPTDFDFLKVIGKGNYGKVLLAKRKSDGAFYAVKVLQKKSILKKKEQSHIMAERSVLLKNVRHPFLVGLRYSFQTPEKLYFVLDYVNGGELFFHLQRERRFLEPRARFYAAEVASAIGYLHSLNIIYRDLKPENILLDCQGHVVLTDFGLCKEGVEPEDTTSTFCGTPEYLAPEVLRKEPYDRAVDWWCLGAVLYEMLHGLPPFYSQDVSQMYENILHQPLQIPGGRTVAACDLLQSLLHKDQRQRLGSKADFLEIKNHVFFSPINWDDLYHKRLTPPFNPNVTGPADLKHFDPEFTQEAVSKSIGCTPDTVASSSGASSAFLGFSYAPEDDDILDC
As to conditions: at 0.1 µM.

Assay [5] addresses T2, Serine/threonine-protein kinase Sgk2 (Homo sapiens). The note with it: at 1 µM.
Assay [6] deals with T3, Serine/threonine-protein kinase Sgk3 (Homo sapiens) (UniProt Q96BR1).
T3 sequence (whole entry): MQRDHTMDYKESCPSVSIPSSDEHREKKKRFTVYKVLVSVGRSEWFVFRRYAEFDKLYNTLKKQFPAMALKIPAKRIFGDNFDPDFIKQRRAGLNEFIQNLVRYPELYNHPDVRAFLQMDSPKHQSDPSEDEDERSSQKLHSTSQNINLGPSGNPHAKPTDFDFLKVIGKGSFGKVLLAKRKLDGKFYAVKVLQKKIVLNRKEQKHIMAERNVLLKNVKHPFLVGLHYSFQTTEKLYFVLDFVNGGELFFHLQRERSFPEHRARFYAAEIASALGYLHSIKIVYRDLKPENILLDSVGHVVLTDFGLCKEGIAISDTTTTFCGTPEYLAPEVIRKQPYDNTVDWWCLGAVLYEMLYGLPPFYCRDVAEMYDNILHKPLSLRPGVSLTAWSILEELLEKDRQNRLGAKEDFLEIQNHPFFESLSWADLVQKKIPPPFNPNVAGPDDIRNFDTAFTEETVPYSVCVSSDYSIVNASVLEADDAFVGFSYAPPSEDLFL
As to conditions: at 0.1 µM.

Assay [7] concerns the target T3, Serine/threonine-protein kinase Sgk3 (Homo sapiens). As to conditions: at 1 µM.
The target in assay [8] is 5'-AMP-activated protein kinase catalytic subunit alpha-1 (Homo sapiens) (UniProt Q13131). As to conditions: at 0.1 µM.
The target is the same in assay [9]. As to conditions: at 1 µM.
In assay [10] the target is 5'-AMP-activated protein kinase catalytic subunit alpha-2 (Homo sapiens) (UniProt P54646). As to conditions: at 0.1 µM.
For assay [11] the target is unchanged. As to conditions: at 1 µM.
Assay [12] deals with T4, NUAK family SNF1-like kinase 1 (Homo sapiens) (UniProt O60285).
T4 sequence (whole entry): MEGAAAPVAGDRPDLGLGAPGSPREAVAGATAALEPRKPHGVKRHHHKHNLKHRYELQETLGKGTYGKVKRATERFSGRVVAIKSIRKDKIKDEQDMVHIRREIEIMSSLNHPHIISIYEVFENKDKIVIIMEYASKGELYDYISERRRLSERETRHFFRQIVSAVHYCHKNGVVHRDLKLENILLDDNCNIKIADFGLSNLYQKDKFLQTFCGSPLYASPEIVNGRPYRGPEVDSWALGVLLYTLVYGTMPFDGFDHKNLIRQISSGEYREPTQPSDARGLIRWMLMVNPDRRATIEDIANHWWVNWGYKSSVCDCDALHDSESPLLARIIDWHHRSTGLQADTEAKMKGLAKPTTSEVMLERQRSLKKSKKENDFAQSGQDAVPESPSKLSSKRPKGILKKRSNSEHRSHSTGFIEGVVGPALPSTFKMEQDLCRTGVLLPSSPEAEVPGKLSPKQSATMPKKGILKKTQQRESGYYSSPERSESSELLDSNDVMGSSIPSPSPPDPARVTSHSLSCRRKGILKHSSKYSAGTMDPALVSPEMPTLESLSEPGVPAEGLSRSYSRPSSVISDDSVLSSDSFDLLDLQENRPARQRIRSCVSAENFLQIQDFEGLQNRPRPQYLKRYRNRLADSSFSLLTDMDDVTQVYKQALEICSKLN
As to conditions: at 0.1 µM.

Assay [13] has as its target T4, NUAK family SNF1-like kinase 1 (Homo sapiens). As to conditions: at 1 µM.
Assay [14] has as its target T5, Serine/threonine-protein kinase BRSK1 (Homo sapiens) (UniProt Q8TDC3).
T5 sequence (whole entry): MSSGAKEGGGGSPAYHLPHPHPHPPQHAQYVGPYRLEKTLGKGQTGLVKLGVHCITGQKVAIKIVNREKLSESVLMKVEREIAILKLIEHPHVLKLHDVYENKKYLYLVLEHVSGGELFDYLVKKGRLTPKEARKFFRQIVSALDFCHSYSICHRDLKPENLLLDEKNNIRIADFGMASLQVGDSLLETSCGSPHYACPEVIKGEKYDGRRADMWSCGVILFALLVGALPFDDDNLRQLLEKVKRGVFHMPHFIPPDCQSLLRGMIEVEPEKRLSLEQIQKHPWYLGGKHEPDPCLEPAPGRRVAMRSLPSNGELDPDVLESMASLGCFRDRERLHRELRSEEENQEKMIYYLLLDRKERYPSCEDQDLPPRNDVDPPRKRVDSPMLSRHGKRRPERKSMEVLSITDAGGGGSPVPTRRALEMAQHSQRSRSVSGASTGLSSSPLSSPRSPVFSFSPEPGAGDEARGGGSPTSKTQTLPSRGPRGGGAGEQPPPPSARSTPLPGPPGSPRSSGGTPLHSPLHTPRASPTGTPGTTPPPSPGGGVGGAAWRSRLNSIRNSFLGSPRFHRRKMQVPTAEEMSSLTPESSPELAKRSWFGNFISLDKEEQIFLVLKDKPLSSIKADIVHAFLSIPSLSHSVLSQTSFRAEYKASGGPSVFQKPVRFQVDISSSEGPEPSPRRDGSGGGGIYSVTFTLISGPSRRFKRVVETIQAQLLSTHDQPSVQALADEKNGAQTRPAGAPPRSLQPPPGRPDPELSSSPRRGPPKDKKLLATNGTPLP
As to conditions: at 0.1 µM.

Assay [15] deals with T5, Serine/threonine-protein kinase BRSK1 (Homo sapiens). As to conditions: at 1 µM.
In assay [16] the target is T6, Serine/threonine-protein kinase BRSK2 (Homo sapiens) (UniProt Q8IWQ3).
T6 sequence (whole entry): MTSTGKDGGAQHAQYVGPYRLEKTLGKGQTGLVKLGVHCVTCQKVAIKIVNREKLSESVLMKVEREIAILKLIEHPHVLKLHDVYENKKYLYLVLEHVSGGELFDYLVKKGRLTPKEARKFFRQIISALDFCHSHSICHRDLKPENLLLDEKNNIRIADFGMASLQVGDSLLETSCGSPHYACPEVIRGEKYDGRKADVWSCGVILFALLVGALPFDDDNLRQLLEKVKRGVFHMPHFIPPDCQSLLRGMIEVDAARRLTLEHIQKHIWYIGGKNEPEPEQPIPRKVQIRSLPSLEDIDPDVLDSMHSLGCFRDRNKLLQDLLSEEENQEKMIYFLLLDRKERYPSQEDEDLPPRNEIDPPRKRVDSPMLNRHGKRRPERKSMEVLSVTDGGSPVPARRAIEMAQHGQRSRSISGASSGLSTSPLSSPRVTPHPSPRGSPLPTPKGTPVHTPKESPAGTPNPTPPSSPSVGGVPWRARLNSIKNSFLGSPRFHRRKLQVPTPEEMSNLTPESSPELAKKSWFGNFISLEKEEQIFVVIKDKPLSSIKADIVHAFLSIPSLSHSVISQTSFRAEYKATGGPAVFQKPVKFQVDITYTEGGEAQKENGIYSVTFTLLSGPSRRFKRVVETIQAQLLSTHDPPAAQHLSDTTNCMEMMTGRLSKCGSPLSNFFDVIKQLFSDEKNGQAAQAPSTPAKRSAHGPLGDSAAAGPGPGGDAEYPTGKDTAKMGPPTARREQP
As to conditions: at 0.1 µM.

Assay [17] has as its target T6, Serine/threonine-protein kinase BRSK2 (Homo sapiens). As to conditions: at 1 µM.
For assay [18], the target named is Calcium/calmodulin-dependent protein kinase type 1D (Homo sapiens) (UniProt Q8IU85). The note with it: at 0.1 µM.
Assay [19] shares this target. The note with it: at 1 µM.
The target of assay [20] is Calcium/calmodulin-dependent protein kinase type II subunit alpha (Homo sapiens) (UniProt Q9UQM7). As to conditions: at 0.1 µM.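 Further: reported values are averages (mean inhibition of CAMK2A).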
Chain of Calcium/calmodulin-dependent protein kinase type II subunit alpha (Homo sapiens) (Q9UQM7 whole entry): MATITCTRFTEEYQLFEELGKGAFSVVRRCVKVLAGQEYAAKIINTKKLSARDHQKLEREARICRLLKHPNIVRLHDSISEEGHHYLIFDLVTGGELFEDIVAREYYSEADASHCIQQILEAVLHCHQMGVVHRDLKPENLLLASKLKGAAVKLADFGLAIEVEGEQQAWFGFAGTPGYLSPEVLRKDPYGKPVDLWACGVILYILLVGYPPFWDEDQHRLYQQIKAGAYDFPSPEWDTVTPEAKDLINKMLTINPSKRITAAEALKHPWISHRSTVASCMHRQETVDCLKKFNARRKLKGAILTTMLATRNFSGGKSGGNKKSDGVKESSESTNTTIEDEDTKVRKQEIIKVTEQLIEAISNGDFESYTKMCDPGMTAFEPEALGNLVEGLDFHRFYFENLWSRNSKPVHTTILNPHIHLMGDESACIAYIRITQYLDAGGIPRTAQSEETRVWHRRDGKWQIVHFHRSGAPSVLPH

Chain of Ribosomal protein S6 kinase alpha-6 (Homo sapiens) (Q9UK32 whole entry): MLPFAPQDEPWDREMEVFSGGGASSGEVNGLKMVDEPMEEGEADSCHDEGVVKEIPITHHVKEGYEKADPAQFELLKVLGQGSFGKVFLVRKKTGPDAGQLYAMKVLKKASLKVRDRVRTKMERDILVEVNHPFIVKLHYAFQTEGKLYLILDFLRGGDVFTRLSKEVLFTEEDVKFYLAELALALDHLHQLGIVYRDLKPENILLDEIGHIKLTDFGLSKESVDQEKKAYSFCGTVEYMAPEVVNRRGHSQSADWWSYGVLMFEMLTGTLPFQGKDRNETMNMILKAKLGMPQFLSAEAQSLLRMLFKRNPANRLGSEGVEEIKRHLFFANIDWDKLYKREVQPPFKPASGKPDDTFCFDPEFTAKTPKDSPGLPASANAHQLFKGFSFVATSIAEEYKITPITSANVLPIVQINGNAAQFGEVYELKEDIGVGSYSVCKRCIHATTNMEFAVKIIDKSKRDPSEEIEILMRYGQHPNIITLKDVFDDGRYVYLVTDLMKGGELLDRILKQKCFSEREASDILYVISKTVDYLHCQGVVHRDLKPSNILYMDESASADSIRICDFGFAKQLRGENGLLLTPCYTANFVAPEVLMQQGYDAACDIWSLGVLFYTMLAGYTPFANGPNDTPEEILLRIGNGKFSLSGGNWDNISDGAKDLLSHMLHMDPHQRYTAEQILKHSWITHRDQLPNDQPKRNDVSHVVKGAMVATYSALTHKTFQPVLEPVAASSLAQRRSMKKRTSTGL
Chain of 5'-AMP-activated protein kinase catalytic subunit alpha-1 (Homo sapiens) (Q13131 whole entry, looked up): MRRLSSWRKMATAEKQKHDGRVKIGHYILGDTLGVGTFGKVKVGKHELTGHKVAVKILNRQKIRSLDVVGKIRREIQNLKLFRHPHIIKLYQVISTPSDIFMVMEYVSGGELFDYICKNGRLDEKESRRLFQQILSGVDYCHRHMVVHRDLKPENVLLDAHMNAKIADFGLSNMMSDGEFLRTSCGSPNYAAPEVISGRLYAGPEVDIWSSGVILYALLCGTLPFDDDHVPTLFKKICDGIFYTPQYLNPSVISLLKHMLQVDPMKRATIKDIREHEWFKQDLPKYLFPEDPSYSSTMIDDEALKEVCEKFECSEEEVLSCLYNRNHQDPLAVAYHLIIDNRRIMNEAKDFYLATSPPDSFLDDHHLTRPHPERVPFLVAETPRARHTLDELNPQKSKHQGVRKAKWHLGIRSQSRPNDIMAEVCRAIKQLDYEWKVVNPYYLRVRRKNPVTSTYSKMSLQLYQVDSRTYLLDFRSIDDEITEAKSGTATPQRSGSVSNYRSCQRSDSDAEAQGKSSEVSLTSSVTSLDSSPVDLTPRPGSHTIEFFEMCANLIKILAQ
Chain of Calcium/calmodulin-dependent protein kinase type 1D (Homo sapiens) (Q8IU85 whole entry, looked up): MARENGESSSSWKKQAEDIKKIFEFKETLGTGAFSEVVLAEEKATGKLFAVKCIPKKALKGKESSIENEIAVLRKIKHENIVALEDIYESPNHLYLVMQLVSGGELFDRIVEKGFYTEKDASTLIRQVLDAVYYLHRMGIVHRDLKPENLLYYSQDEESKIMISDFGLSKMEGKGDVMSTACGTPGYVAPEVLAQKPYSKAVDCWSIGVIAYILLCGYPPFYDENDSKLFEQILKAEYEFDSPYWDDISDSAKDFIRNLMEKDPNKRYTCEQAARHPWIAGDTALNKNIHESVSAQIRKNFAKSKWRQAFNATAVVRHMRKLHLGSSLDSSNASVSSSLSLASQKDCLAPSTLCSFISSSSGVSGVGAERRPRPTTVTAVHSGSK
Chain of 5'-AMP-activated protein kinase catalytic subunit alpha-2 (Homo sapiens) (P54646 whole entry, looked up): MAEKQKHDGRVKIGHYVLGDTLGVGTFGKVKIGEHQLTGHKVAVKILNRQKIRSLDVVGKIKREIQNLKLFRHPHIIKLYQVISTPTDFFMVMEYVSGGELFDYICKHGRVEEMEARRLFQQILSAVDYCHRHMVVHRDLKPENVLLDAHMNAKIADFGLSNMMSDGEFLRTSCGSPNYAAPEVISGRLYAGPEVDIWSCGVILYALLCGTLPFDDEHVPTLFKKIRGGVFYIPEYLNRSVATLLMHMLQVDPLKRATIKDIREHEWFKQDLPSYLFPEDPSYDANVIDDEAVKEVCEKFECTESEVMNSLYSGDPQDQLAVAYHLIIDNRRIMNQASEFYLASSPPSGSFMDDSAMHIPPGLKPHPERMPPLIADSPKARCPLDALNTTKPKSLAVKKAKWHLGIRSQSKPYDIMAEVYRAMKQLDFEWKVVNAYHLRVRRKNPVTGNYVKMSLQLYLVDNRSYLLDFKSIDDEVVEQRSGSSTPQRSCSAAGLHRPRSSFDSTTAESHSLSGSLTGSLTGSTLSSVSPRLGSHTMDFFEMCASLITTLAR

With `O=C1Nc2ccc(-c3cccnc3)cc2C1=Cc1cc(Br)c(O)c(Br)c1`, the inhibition in [1] stood at 5.51%; in assay [2], 3.01%; in [3], 3.05%; in [4], 1.63%; in assay [5], 6.41%; in assay [6] it was 3.1%. Moreover, the inhibition was 2% in assay [7]; 3.07% in assay [8]; 3.3% in assay [9]; 2.54% in assay [10]; 7.03% in [11]; -0.34% in [12]. Moreover, the inhibition in assay [13] came to 4.71%; in [14], 2.51%; in assay [15], 4.37%; in assay [16], 2.22%; in assay [17] it was 2.32%; in [18], 1.08%. For the same compound, the values for the inhibition in assay [19] and in assay [20] were 4.01% and 2.95%, respectively.

With `COc1ccc(-c2nn3ncccc3c2-c2ccnc(Nc3cccc(C(F)(F)F)c3)n2)cc1`, the inhibition in [1] worked out at 0.26%; in [2], 1.37%; in assay [3] it was 2.02%; in assay [4], 1.57%; in assay [5], 4.94%; in assay [6] it was 3.1%. Also, the inhibition was found to be 3.41% in assay [7]; 2.78% in [8]; 3.84% in assay [9]; 1.06% in assay [10]; 3.96% in assay [11]; 0.91% in assay [12]. Further, the inhibition was -0.63% in assay [13]; -0.24% in assay [14]; 1.65% in [15]; 2.63% in assay [16]; 2.85% in assay [17]; 0.46% in assay [18]. Further, the inhibition in assay [19] is 0.37%; in assay [20], 2.25%.

Turning to `CN1CCN(C(=O)c2ccc(NC(=O)Nc3ccc(N(C)c4ccnc(Nc5ccc(CS(C)(=O)=O)cc5)n4)cc3)cc2)CC1`, the inhibition in assay [1] came out at 5.11%; in assay [2], 0.94%; in assay [3] it was 3.35%; in assay [4], 1.96%; in [5], 7.04%; in [6], 2.75%. Also, the inhibition in assay [7] worked out at 1.79%; in assay [8] it was 2.09%; in assay [9] it was 5.52%; in assay [10], 3.27%; in assay [11], 7.01%; in assay [12], 0.11%. For the same compound, the inhibition was 44.5% in [13]; 0.56% in assay [14]; 2.28% in assay [15]; 0.38% in assay [16]; 7.68% in assay [17]; 0.6% in [18]. In addition, the inhibition in [19] worked out at 2.18%; in assay [20], 1.63%.

Usually inhibition stands for the drop in the measured response relative to a control, in per cent.

For the origin of these results see ChEMBL document CHEMBL1961873, “Compounds: GSK PKIS; Assays: Nanosyn kinase panel” (2012).
